Assay outcomes from PubChem.
SIRT5 inh: blocks human SIRT5 desuccinylation of peptide. inhibition, % at 15 µM. AID 652115. Q9NXA8. Purified SirT5, succinyl-peptide AMC, trypsin-coupled fluorescence. 330,000 tested, 1.1% active; in the data active = inhibition above about 15%
FGF22 binding: shifts melting point of recombinant human FGF22; activity (Tm shift, normalised), % at 9.99 µM; recombinant FGF22 thermal shift, SYPRO orange fluorescence; percent of sucrose octasulfate shift, DMSO zero; AID 651658; 340,000 tested, 1.5% active; Q9HCT0;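 active = mean Tm shift, scaled 0 neutral to 100 positive control, at about 1.3% or above, every replicate too, limit read from the data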
ERAP1 inh: blocks human ERAP1 aminopeptidase activity. Q9NZ08. recombinant ERAP1, Leu-AMC fluorescence, 60 min. inhibition, % at 10.7 µM. 340,000 tested, 0.15% active. AID 652197;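 active = mean replicate inhibition of at least 30%, or all replicates individually reaching that 30% level; inactive = mean below 30% and not every replicate reaching it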;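 also: 0% = neutral control wells and 100% = L-leucinethiol positive control wells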
Target sequence (Q9NZ08 whole entry, looked up): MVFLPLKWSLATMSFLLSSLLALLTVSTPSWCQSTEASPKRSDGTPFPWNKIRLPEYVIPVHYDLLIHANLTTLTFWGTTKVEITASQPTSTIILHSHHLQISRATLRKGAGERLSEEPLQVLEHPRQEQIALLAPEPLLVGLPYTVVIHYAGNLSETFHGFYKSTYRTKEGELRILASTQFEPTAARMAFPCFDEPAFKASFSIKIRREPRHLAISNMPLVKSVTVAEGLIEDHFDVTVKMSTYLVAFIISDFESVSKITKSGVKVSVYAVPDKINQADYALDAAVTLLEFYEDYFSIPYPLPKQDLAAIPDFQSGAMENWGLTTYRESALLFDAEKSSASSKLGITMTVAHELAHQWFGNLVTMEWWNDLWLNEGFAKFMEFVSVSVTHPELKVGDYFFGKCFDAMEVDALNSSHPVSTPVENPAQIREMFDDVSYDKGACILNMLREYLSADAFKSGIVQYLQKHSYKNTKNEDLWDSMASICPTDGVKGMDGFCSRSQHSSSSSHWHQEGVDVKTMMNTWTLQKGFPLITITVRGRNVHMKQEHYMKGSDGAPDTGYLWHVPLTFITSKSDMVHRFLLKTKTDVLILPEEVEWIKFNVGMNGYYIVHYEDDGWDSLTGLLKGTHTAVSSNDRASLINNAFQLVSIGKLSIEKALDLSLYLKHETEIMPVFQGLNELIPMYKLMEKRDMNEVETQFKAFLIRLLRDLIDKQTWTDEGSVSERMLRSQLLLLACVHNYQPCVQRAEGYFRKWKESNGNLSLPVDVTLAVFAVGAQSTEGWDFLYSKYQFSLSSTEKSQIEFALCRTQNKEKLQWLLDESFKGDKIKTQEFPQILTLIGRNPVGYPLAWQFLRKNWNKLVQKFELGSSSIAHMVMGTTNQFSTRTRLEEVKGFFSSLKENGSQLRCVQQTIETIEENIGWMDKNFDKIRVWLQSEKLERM
CASP6 VEID inh: inhibitors of human caspase-6 | P55212 | purified caspase-6, Z-VEID-R110 cleavage fluorescence | inhibition, % at 12.5 µM | 350,000 tested, 0.53% active | AID 686996;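 active = mean inhibition across replicates at least about 35%, with every replicate also reaching that limit, limit read from the data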;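 also: 0% = median of neutral control wells and 100% = no fluorescence left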
* hit, by the source's call; nt = no result given. Rows were chosen to be rich in hits. Some 3.1% of all compounds tested hit in one or more screens of this group.

SMILES	SIRT5 inh	FGF22 binding	ERAP1 inh	CASP6 VEID inh
CCN1/C(=C\C=C2\C(=O)N(C)C(=S)N2C)Sc2ccccc21	-4	nt	2	3
CCOc1cc(N2CCOCC2)c(OCC)cc1NC(=O)CSc1n[nH]c(N)n1	0	0	-2	-3
COC(=O)[C@]1(Cc2ccccc2)N[C@H](CN(C)C(=O)NC(C)C)[C@@H]2C(=O)N(C)C(=O)[C@@H]21	nt	44*	-2	0
CCN1CCN(C(=O)CSc2cc(=O)n(C)c3ccccc23)CC1	1	0	-5	5
Cc1noc(C)c1CSCC(=O)N(C)CC(=O)Nc1ccc(Cl)c(C(F)(F)F)c1	-5	1.9*	0	0
Cc1ccc(S(=O)(=O)Nc2ccc3c(c2)C(=O)N([C@H](C)CO)C[C@H](C)[C@@H](CN(C)Cc2ccc(C(F)(F)F)cc2)OCCCC[C@@H](C)O3)cc1	2	0	-3	1
O=C(Cc1ccccn1)NCC[C@H]1CC[C@@H](NS(=O)(=O)c2ccccc2)[C@H](CO)O1	7	0	8	-3
CC1CCCN(CC(O)COC(c2ccccc2)c2ccccc2)C1 (stereo not given)	0	0	-2	38*
COc1cc(-c2nc(C)c(C(C)=O)n2O)ccc1OCC(=O)Nc1ccc(F)cc1	3	0	-1	1
C[C@@H]1CCCCO[C@@H](CN(C)CC2CC2)[C@@H](C)CN([C@H](C)CO)C(=O)c2cc(NC(=O)Nc3ccc(C(F)(F)F)cc3)ccc2O1	nt	0	nt	nt
S=C(Nc1ccc(Nc2ccccc2)cc1)Nc1ccccn1	1	43*	-3	2
COc1cccc(NC(=O)N2CCN(S(C)(=O)=O)CC2)c1	-3	0	2	-4
CN(C)CC(=O)N1C[C@@H]2[C@H](c3ccccc31)[C@H](CO)N2Cc1cc(F)ccc1F	2	0	-1	-33
O=C(C[C@H]1CC[C@@H]2[C@H](COC[C@@H](O)CN2C(=O)Nc2ccc(C(F)(F)F)cc2)O1)NCC1CC1	1	0	4	-5
COc1ccc(NC(=O)N(C)C[C@H]2Oc3ccc(NC(=O)c4ccncc4)cc3CC(=O)N([C@H](C)CO)C[C@H]2C)cc1	-2	0	5	4
CCCC#Cc1ccc2c(c1)O[C@@H](CN(C)Cc1cccnc1)[C@@H](C)CN([C@@H](C)CO)S2(=O)=O	3	0	2	-3
CCC(=O)N[C@@H]1CC[C@@H](CC(=O)NCCN2CCCCC2)O[C@@H]1CO	-3	0	1	-10
COc1ccccc1NC(=O)N1CC(=O)N2[C@H](CO)[C@@H](c3ccc(-c4ccc(C)cc4)cc3)[C@@H]2C1	4	nt	0	-3
CCN(Cc1nc2cc(Cl)ccc2c(=O)[nH]1)C(=O)c1nn(C)c(=O)c2ccccc12	1	0	63*	-2
Cc1noc(C)c1NC(=O)N[C@H]1CC[C@@H](CC(=O)NCCCN(C)C)O[C@H]1CO	16*	0	-2	-7
C[C@H](CO)N1C[C@H](C)[C@@H](CN(C)Cc2ccc(C(F)(F)F)cc2)Oc2c(NC(=O)C3CCCCC3)cccc2C1=O	17*	-1	-2	-1
Cc1cc(NCCN2CCOCC2)c2ccc3ccccc3c2n1	0	43*	0	-7
COc1ccc(CNC(=S)NCc2ccc(OC(C)C)cc2)cc1	-3	43*	3	1
CCCNC(=O)CCCCn1c(=S)[nH]c2c([nH]c3ccc(OC)cc32)c1=O	-3	43*	0	-1
COCCOC(=O)N1C(=O)[C@@]2(c3cc(C#CCC(C(=O)OC)C(=O)OC)ccc31)[C@H](c1ccccc1OCCO)N1[C@H](c3ccccc3)[C@H](c3ccccc3)OC(=O)[C@H]1[C@@H]2C(=O)NC[C@H](O)c1ccccc1	16*	0	2	-1
SMILES	SIRT5 inh	FGF22 binding	ERAP1 inh	CASP6 VEID inh
Cc1ccc2nc(N)nnc2c1	2	0	3	2
COc1ccc(NC(=O)N(C)C[C@@H]2OCCCC[C@@H](C)Oc3ccc(NC(=O)Nc4ccc(F)cc4)cc3C(=O)N([C@H](C)CO)C[C@@H]2C)cc1	18*	-1	-3	1
Cc1ccc(CNC(=S)Nc2cc(C(=O)O)ccc2C)cc1	1	0	3	6
CC1(C)CC(=O)C(C=Nc2cccnc2/N=C/C2=C(O)CC(C)(C)CC2=O)=C(O)C1	10	0	2	41*
CO[C@H]1CN(C)C(=O)c2cc(NC(=O)Nc3cc(Cl)cc(Cl)c3)ccc2OC[C@@H](C)NC[C@H]1C	103*	nt	nt	nt
CCCC#Cc1ccc([C@@H]2[C@@H](CO)N3CCCCN(Cc4cccnc4)C[C@H]23)cc1	-1	-1	nt	nt
O=S(=O)(O)c1cc(O)c(N=Nc2ccc(O)cc2O)c2ccccc12	31*	0	17	52*
COCCNC(=O)C[C@H]1CC[C@H]2[C@@H](COc3ccc(NC(=O)CC(F)(F)F)cc3C(=O)N2C)O1	-4	0	2	-4
O=C1CCC(C(=O)N2CCCCCC2)CN1Cc1cccc(C(F)(F)F)c1 (stereo not given)	18*	0	-3	4
C[C@@H](NC(=O)[C@@H]1CCCN1C(=O)OC(C)(C)C)c1ccccc1	-5	0	-3	-5
COc1ccc(CN(C)C[C@@H]2Oc3ccc(NS(C)(=O)=O)cc3C(=O)N([C@H](C)CO)C[C@@H]2C)cc1	-2	0	0	1
C[C@@H]1CN([C@H](C)CO)C(=O)Cc2cc(NC(=O)Nc3ccc4c(c3)OCO4)ccc2O[C@H]1CN(C)C(=O)NC1CCCCC1	-4	0	-1	nt
C[C@@H]1CN([C@H](C)CO)C(=O)c2cc(NS(=O)(=O)c3ccc(F)cc3)ccc2O[C@@H](C)CCCCO[C@@H]1CN(C)CC1CCCCC1	19*	0	-1	-1
COc1cc(-c2nnc(COC(=O)c3ccc([N+](=O)[O-])o3)o2)cc(OC)c1OC	nt	0	1	58*
CO[C@H]1CN(C)C(=O)c2cc(NC(=O)c3ccccc3F)ccc2OC[C@H](C)NC[C@@H]1C	25*	0	0	0
CCN1CCN(CCCNC(=O)c2cc3c(s2)-c2ccccc2OC3)CC1	-64	0	54*	-19
COc1ccc(-c2cc(=O)oc3cc(OC(C)C(=O)NC(Cc4c[nH]c5ccc(O)cc45)C(=O)O)ccc23)cc1 (stereo not given)	nt	0	31*	8
COc1cc(NC(=O)Cc2ccc([N+](=O)[O-])cc2)c(C(=O)O)cc1OC	20*	0	3	9
CCN1CCN(C(=O)CN(CC)S(=O)(=O)c2ccc3ccccc3c2)CC1	23*	0	0	0
COc1cccc(-c2ccc([C@@H]3[C@H](CO)N4C(=O)CN(C(=O)C5CCCC5)C[C@@H]34)cc2)c1	-15	nt	0	-1
Cc1ccc(NC(=O)Nc2ccc(F)cc2)cc1Cl	-3	43*	3	1
CCN1/C(=C2/SC(=S)NC2=O)Sc2ccccc21	0	43*	12	-5
CN1C(=O)c2cc(NC(=O)c3ccc(F)cc3)ccc2OC[C@H]2O[C@@H](CC(=O)NCC3CCCCC3)CC[C@@H]21	2	0	3	2
